# In ChEMBL document CHEMBL3988442, “University of Dundee, Small-Polar-MMV Screening Library” (2021):
# Target: T1, Methionyl-tRNA synthetase, putative (Leishmania donovani (strain BPK282A1)) (UniProt E9BF75)
# T1 sequence (whole entry): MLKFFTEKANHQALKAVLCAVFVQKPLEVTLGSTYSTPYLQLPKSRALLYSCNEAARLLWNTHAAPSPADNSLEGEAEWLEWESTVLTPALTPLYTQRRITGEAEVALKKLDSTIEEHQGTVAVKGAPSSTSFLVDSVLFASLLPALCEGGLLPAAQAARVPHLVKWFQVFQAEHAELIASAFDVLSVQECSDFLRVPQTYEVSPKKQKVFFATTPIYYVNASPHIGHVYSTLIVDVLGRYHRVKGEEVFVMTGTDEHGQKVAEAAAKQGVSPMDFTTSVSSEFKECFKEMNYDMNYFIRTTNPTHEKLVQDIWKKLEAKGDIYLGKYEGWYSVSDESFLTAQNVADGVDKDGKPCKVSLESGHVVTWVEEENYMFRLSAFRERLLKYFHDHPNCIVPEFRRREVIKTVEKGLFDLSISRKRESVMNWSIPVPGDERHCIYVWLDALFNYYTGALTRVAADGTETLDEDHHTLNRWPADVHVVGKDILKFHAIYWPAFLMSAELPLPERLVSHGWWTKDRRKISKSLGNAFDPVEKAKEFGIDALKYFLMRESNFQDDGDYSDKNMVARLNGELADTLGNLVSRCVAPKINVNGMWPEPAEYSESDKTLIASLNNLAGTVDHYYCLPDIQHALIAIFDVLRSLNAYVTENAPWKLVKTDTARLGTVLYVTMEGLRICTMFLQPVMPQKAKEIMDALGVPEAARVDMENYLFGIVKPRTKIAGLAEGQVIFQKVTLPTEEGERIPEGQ
# Assay: Leishmania donovani Methionine tRNA synthetase (LdMetRS):v7. Dose response assay
# Type: functional
# Design: conc 80 nM, time 150 minutes
structure (smiles),measurement,setting,value
Cc1nc(NCCN2CCNC2=O)c2ccsc2n1,PXC50,MAX_EFFECT 8.533333333,< 4
same,PXC50,MAX_EFFECT 11.11111111,< 4
COc1cccc(-c2cc(C(F)(F)F)nc(N(C)C)n2)c1,PXC50,MAX_EFFECT 5.18134715,< 4
same,PXC50,MAX_EFFECT 6.914893617,< 4
Cc1nc(N2C[C@@H](CN3CCCN(C)CC3)[C@@H](CO)C2)c2ccsc2n1,PXC50,MAX_EFFECT 12.53263708,< 4
same,PXC50,MAX_EFFECT 15.40469974,< 4
CC(=O)N1CCN(C(=O)c2ccc3ccc(N4CCN(S(C)(=O)=O)CC4)n3c2)CC1,PXC50,"BOTTOM 3.542001412, HILLSLOPE 2.454286416, MAX_EFFECT 62.83018868, TOP 64.11209582",4.91
same,PXC50,"BOTTOM 3.854741042, HILLSLOPE 2.302398718, MAX_EFFECT 55.70776256, TOP 55.14895524",4.97
CCOCCCNc1nc(-c2ccc(C)cc2)cc(C(F)(F)F)n1,PXC50,MAX_EFFECT 5.102040816,< 4
same,PXC50,MAX_EFFECT 5.808080808,< 4
CCOC(=O)N1CCN(c2nc(CCN)nc3sc(C)c(C)c23)CC1,PXC50,"BOTTOM 0.0282, HILLSLOPE 1.091908383, MAX_EFFECT 72.32375979, TOP 100.0",4.33
same,PXC50,"BOTTOM 1.098813228, HILLSLOPE 1.170601195, MAX_EFFECT 79.37336815, TOP 100.0",4.4
COc1ccc(-c2cc(C(F)(F)F)nc(N3CCCC3)n2)cc1,PXC50,MAX_EFFECT 5.85106383,< 4
same,PXC50,MAX_EFFECT 7.772020725,< 4
CC(O)CNc1nc(CN2CCCCC2)nc2sc3c(c12)CCCC3 (stereo not given),PXC50,MAX_EFFECT 8.108108108,< 4
same,PXC50,MAX_EFFECT 9.547738693,< 4
CCC(CO)Nc1nc(CSc2ccccc2)nc2sc3c(c12)CCC3 (stereo not given),PXC50,MAX_EFFECT 27.86885246,< 4
same,PXC50,MAX_EFFECT 29.94652406,< 4
Cc1ccc(N2CCC3(CN(Cc4ccncc4)CCC3(F)F)C2)nn1 (stereo not given),PXC50,MAX_EFFECT 9.977324263,< 4
same,PXC50,MAX_EFFECT 11.58878505,< 4
Cc1sc2nc(CCN)nc(N3CCN(S(C)(=O)=O)CC3)c2c1C,PXC50,MAX_EFFECT 9.660574413,< 4
same,PXC50,MAX_EFFECT 10.96605744,< 4
Cc1nc(N2CCNC(=O)CC2C)c2c(CC(C)C)csc2n1 (stereo not given),PXC50,MAX_EFFECT 4.918032787,< 4
same,PXC50,MAX_EFFECT 7.486631016,< 4
Cc1c(C(=O)NC2CCCC2)ccc2ccc(N3CCN(S(C)(=O)=O)CC3)n12,PXC50,MAX_EFFECT 3.645833333,< 4
same,PXC50,MAX_EFFECT 10.0877193,< 4
CCc1cc2c(NCc3ccccn3)nc(C)nc2s1,PXC50,MAX_EFFECT 3.194103194,< 4
same,PXC50,MAX_EFFECT 6.030150754,< 4
CCC(=O)N1CCC(c2ncc3c(n2)CCNC3)CC1,PXC50,MAX_EFFECT 1.814058957,< 4
same,PXC50,MAX_EFFECT 14.20560748,< 4
CCc1cc2c(NC(C(=O)O)C(C)C)nc(-c3ccccc3)nc2s1 (stereo not given),PXC50,MAX_EFFECT 27.80748663,< 4
same,PXC50,MAX_EFFECT 31.69398907,< 4
Cc1cc(C)n(C2=NC(NCCC(C)C)c3c(sc4c3CCCC4)N2)n1 (stereo not given),PXC50,MAX_EFFECT 4.798464491,< 4
same,PXC50,MAX_EFFECT 13.23763955,< 4
CCc1cc2c(NCCCN(C)C)nc(C)nc2s1,PXC50,MAX_EFFECT 11.55778894,< 4
same,PXC50,MAX_EFFECT 12.03931204,< 4
Cc1nc(N(C)CCC#N)c2c3c(sc2n1)CC(C)CC3 (stereo not given),PXC50,MAX_EFFECT 3.723404255,< 4
same,PXC50,MAX_EFFECT 5.699481865,< 4
CCc1nc(NCCO)c2c3c(sc2n1)CCC3,PXC50,MAX_EFFECT 3.274559194,< 4
same,PXC50,MAX_EFFECT 5.852417303,< 4
Cc1cc2c(NC3CCCCC3)nc(-c3cccnc3)nc2s1,PXC50,MAX_EFFECT 17.08542714,< 4
same,PXC50,MAX_EFFECT 19.41031941,< 4
CCCC(=O)N1CCC(c2ncc3c(n2)CCNC3)CC1,PXC50,MAX_EFFECT 6.802721088,< 4
same,PXC50,MAX_EFFECT 13.45794393,< 4
Cc1nc(NCC(=O)O)c2c3c(sc2n1)CCC3,PXC50,MAX_EFFECT 4.834605598,< 4
same,PXC50,MAX_EFFECT 5.289672544,< 4
CCN1CCN(c2nc(-c3cccnc3)nc3sc(C)cc23)CC1,PXC50,MAX_EFFECT 2.18579235,< 4
same,PXC50,MAX_EFFECT -3.20855615,< 4
COc1cc2ccc(N3CCN(S(C)(=O)=O)CC3)n2cc1C(=O)NC1CCCC1,PXC50,"BOTTOM 1.185639049, HILLSLOPE 1.624291099, MAX_EFFECT 57.89473684, TOP 63.90970976",4.71
same,PXC50,"BOTTOM -1.038445777, HILLSLOPE 1.129445656, MAX_EFFECT 51.04166667, TOP 100.0",4.35
CCc1nc(NCCCC(=O)O)c2c3c(sc2n1)CCC3,PXC50,MAX_EFFECT 7.808564232,< 4
same,PXC50,MAX_EFFECT 8.905852417,< 4
Cc1nc(NCC(C)(C)O)c2c3c(sc2n1)CCCC3,PXC50,MAX_EFFECT 11.84210526,< 4
same,PXC50,MAX_EFFECT 12.5,< 4
O=C(c1ccccc1)C1CCN(c2cncc(-n3cccn3)n2)CC1,PXC50,MAX_EFFECT 17.57719715,< 4
same,PXC50,MAX_EFFECT 27.64084507,< 4
COCCNc1nc(-c2cccnc2)nc2sc3c(c12)CCCC3,PXC50,MAX_EFFECT 11.84210526,< 4
same,PXC50,MAX_EFFECT 12.5,< 4
CC(O)c1ccc(Cl)cc1Cl (stereo not given),PXC50,MAX_EFFECT 7.559395248,< 3
same,PXC50,MAX_EFFECT 15.39923954,< 3
